From PubChem
AddAB inh: growth inhibition of E. coli expressing H. pylori AddAB, primary screen, AddAB inhibitor project, absorbance; AID 435030, 2010; inhibition, % at 11.9 µM; 330,000 tested, 0.29% active; in the data active = inhibition above about 12%;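 note: 0% = vehicle wells of infected cells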
Tat export inh: E. coli Tat export inhibitors, primary screen, MC4100, TorA-mCherry reporter, fluorescence, single point | 340,000 tested, 0.036% active | inhibition, % at 10 µM;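 active = mean replicate inhibition at least 50% and at least half of replicates individually reaching 50%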;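 note: exported cargo escapes ClpAP degradation while cytoplasmic cargo is degraded and loses fluorescence; 0% = median of neutral control wells and 100% = median of NaSCN control wells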
E coli growth-1: E. coli growth inhibition, primary screen, OD600. Escherichia coli growth, 23 h; stronger effect = lower value. OD600 absorbance (test concentration not listed). 330,000 tested, 0.21% active;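 active = OD600 absorbance below the run mean of sample wells minus 3.6 SD, in any replicate, cut at about 0.56 in these data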
phage Ecoli inh: growth loss of phage-infected E. coli, primary screen, RecBCD inhibitor project, absorbance, with phage, HTS; inhibition, % at 11.9 µM; 360,000 tested, 0.26% active; in the data active = inhibition above about 11%
E coli growth-2: E. coli V3065 growth inhibition, primary screen, counter-screen for AddAB inhibitor project, absorbance, OD600; 18 h; 330,000 tested, 0.27% active; AID 449728, 2010; inhibition, % at 11.9 µM;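 active = inhibition above the campaign's mean inhibition across all tested compounds plus 3 SD, cut at about 9.9% in these data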;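 note: uninfected addAB+ strain grown without phage in ampicillin broth; 0% = DMSO wells and 100% = ciprofloxacin 0.95 µg/ml wells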
AddAB conf: growth loss of phage-infected E. coli expressing H. pylori AddAB, confirmation, AddAB inhibitor project, absorbance, E. coli V3065, T4 phage, triplicate; OD; T4 phage with gene 2 nonsense mutations; shares compounds with AddAB inh; inhibition, % at 11.9 µM; 880 tested, 64% active;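 active = mean inhibition above a set limit taken from the earlier primary screen, cut at about 13% in these data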;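 note: higher means less bacterial growth since AddAB block lets phage replicate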
RecBCD counter: growth loss of RecBCD+ E. coli with mutant T4 phage, counter-screen for AddAB inhibitor project, absorbance, V66 E. coli. shares compounds with AddAB inh. inhibition, % at 11.9 µM. OD growth. 880 tested, 73% active. AID 488955, 2010;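 active = mean inhibition above the mean of solvent-only control wells plus 3 SD, cut at about 4% in these data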;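 note: optical density read after an 18 h incubation at 37 °C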
Bact viability: bacterial viability inhibition counter-screen, confirmation, counter-screen for AddAB inhibitor project, absorbance; inhibition, % at 11.9 µM; absorbance (AddAB counterscreen); 880 tested, 35% active; shares compounds with AddAB inh; AID 488956, 2010; in the data active = inhibition above about 25%
RecBCD conf: growth loss of phage-infected RecBCD+ E. coli, confirmation, RecBCD inhibitor project, absorbance, E. coli V66, T4 gene 2 phage; AID 651982, 2013; E. coli V66 + T4 2- phage, growth OD; shares compounds with phage Ecoli inh; 890 tested, 45% active; inhibition, % at 11.9 µM;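 active = mean inhibition over triplicates exceeding the hit threshold derived in the original primary screen, cut at about 11% in these data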
Ecoli viability: E. coli viability inhibition, counter-screen for RecBCD inhibitor project, absorbance, high throughput; shares compounds with phage Ecoli inh; absorbance (OD) growth; inhibition, % at 11.9 µM; 890 tested, 29% active; AID 651983, 2013; in the data active = inhibition above about 20%;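 note: E. coli strain V66 grown with compound alone and no phage infection; 0% = bacteria with DMSO vehicle only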
AddAB phage OD: growth loss of phage-infected AddAB-carrying E. coli, confirmation, counter-screen for RecBCD inhibitor project, absorbance, E. coli V3065, T4 phage; AID 651984, 2013; E. coli expressing H. pylori AddAB + T4 phage, OD growth; gene 2 mutant T4, recBCD-deleted host; inhibition, % at 11.9 µM; 890 tested, 45% active; shares compounds with phage Ecoli inh;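 active = mean inhibition above the solvent-only control wells' mean plus 3 SD, cut at about 22% in these data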;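 note: higher means less bacterial growth from phage killing when AddAB is blocked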
Starred values were filed as active, the others as inactive; . = no result given. Sampled rows, rich in hits. Any-hit rate of the full collection: about 0.5%.

SMILES	AddAB inh	Tat export inh	E coli growth-1	phage Ecoli inh	E coli growth-2	AddAB conf	RecBCD counter	Bact viability	RecBCD conf	Ecoli viability	AddAB phage OD
COc1ccc(C=NNC(=O)CCSc2nc3ccccc3s2)cc1	.	.	0.714	.	.	.	.	.	.	.	.
COc1c(N2C[C@@H]3CCCN[C@@H]3C2)c(F)cc2c(=O)c(C(=O)O)cn(C3CC3)c12	100.3*	106.0*	.	98.2*	101.9*	101.9*	101.9*	101.8*	102.6*	104.6*	103.8*
O=C(NNC(=O)c1ccccc1O)c1cc2ccccc2o1	19.7*	2.7	0.545	11.0*	12.9*	10.0	11.2*	8.3	7.7	10.4	3.7
O=C(O)c1cn(C2CC2)c2cc(N3CCN(S(=O)(=O)c4ccc5c(c4)OCCO5)CC3)c(F)cc2c1=O	99.2*	12.4	0.0815*	92.8*	97.5*	97.9*	98.5*	101.0*	101.8*	101.9*	103.0*
COc1c(N2CCN(C(=S)NCc3ccccc3)C(C)C2)c(F)cc2c(=O)c(C(=O)O)cn(C3CC3)c12 (stereo not drawn)	101.9*	33.4	0.0785*	96.9*	104.1*	100.8*	99.1*	100.5*	103.1*	104.5*	104.7*
COC(=O)[C@]1(CC(C)C)NC(c2ccc(-c3cccc(Cl)c3)cc2)C2C(=O)N(C)C(=O)C21 (stereo partly drawn)	.	.	0.739	.	.	.	.	.	.	.	.
COc1ccc(NC(=O)Cn2cc(C(=O)c3ccco3)c3ccccc32)cc1	16.2*	-3.7	0.644	18.1*	18.4*	12.8*	13.0*	14.7	8.2	11.8	16.1
CCOc1ccc2oc(C(=O)NNC(=O)c3ccccc3O)c(C)c2c1	25.0*	-7.6	0.682	20.5*	25.5*	14.7*	20.5*	14.9	7.7	10.9	19.5
CCN1CCN(c2ccc(S(=O)(=O)N3CCCCC3)cc2NC(=O)c2ccc([N+](=O)[O-])o2)CC1	4.4	14.7	0.628	2.5	-0.9	.	.	.	.	.	.
O=C(/C=C/c1ccc([N+](=O)[O-])cc1)c1cccs1	0.1	-1.1	0.7	2.9	2.0	.	.	.	.	.	.
C#CCOCCOCCOCCNc1nc(N2CCN(C(=O)C(CO)n3cc(C(N)C(C)C)nn3)CC2)nc(N2CCN(C(=O)C(CCCCN)n3cc(C(N)C(C)CC)nn3)CC2)n1 (stereo not drawn)	.	.	0.69	.	.	.	.	.	.	.	.
Oc1[nH]c2ccccc2c1N=Nc1ccccn1	.	7.4	.	1.2	.	.	.	.	.	.	.
COC(=O)C=CC1=CN(Cc2ccccc2)CCC1=O	.	.	0.661	.	.	.	.	.	.	.	.
c1ccc(-c2cc(CSc3nc4ccccc4[nH]3)on2)cc1	24.0*	-49.9	0.703	17.6*	26.1*	22.5*	16.5*	14.1	12.4*	14.9	17.2
CC(=NNC(=O)c1ccccc1O)C1C(=O)c2ccccc2C1=O	.	.	0.669	.	.	.	.	.	.	.	.
CN(C)c1ccc(O)c2c1CC1CC3[C@@H](N(C)C)C(=O)C(C(N)=O)C(=O)[C@]3(O)C(=O)C1C2=O (stereo partly drawn)	98.2*	144.8*	.	101.2*	102.2*	100.2*	100.0*	102.3*	100.0*	101.1*	98.1*
CN(C)c1ccc(O)c2c1CC1CC3C(N(C)C)C(=O)C(C(N)=O)=C(O)[C@@]3(O)C(=O)C1=C2O (stereo partly drawn)	99.0*	149.6*	0.0685*	98.6*	101.2*	98.0*	98.9*	99.7*	103.3*	105.2*	103.8*
